SMARCA2 activ = activators of SMARCA2 function. 370,000 compounds, 1% hits. MG213 cells, MMTV-luciferase reporter, dexamethasone, overnight. activation, % at 9.1 µM; in the data active = activation above about 7.8%
hgDAF12 agonist = activates the H. glycines DAF-12 receptor ligand-binding domain. HEK293 GAL4-hgDAF12 UAS-luciferase reporter, agonist luminescence; normalized to butyrate control. activation, % at 6.8 µM. 370,000 compounds, 1.8% hits. AID 687014;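 active = activation above a cutoff set at the mean of all screened compounds plus 3 SD, cut at about 10% in these data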
DAX1 inh-1 = inhibits human nuclear receptor DAX1 | P51843 | HEK293 Gal4-DAX1 luciferase reporter, luminescence | inhibition, % at 6.75 µM | AID 504766 | 340,000 compounds, 0.99% hits;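 active = inhibition above the mean over all tested compounds plus 3 SD, cut at about 4.2% in these data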;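 note: inhibition shows as a rise in luminescence from relieved DAX1 repression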
Target sequence (P51843 207-470 limits assumed): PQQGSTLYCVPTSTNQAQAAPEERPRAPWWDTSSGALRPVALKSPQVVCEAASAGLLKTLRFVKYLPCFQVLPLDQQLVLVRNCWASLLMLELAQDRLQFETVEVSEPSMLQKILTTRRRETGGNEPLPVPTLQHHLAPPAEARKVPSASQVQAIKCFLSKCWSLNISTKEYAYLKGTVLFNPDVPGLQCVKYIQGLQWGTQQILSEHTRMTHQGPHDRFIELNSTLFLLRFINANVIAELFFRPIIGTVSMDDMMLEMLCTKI
hcDAF12 agonist = activators of H. contortus DAF-12 nuclear receptor; HEK293 hcDAF-12 lit1-tk-luc reporter, luminescence; 0% DMSO, 100% Δ7-dafachronic acid; activation, % at 6.8 µM; 370,000 compounds, 1.4% hits; AID 652067;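 active = activation above the mean of all tested compounds plus 3 SD, cut at about 5.5% in these data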
DAX1 inh-2 = blocks DAX1 repression of SF-1 activated StAR promoter; HEK293T StAR-luciferase reporter, SF-1/DAX-1 repression relief; 370,000 compounds, 1.1% hits; inhibition, % at 6.8 µM; AID 652010;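 active = inhibition above the mean over all tested compounds plus 3 SD, cut at about 3.6% in these data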;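 note: higher inhibition means more luminescence from relief of DAX-1 repression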
ssDAF12 agonist = activates DAF-12 receptor from parasite S. stercoralis | activation, % at 6.8 µM | HEK293 ssDAF-12/GRIP1 lit1-tk-luc reporter, luminescence; % of 3 µM dafachronic acid response | AID 652126 | 370,000 compounds, 1% hits;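 active = activation above the mean over all tested compounds plus 3 SD, cut at about 0.9% in these data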
SMARCA2 conf = confirmation of SMARCA2 (BRM) function activators | shares compounds with SMARCA2 activ | MG213 cells, MMTV-luciferase with dexamethasone, luminescence, overnight; MG213 cells expressing E1A, Rb sequestered; DMSO wells 0%, reference activator 100% | activation, % at 9.1 µM | 3,500 compounds, 30% hits | AID 652260;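 active = activation above its plate's cutoff, the mean activation of tested wells plus 3 SD, cut at about 7.9% in these data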
GAL4-VP16 Luc = counter-screen for SMARCA2 activators: GAL4-VP16 luciferase reporter activation | shares compounds with SMARCA2 activ | HEK293 GAL4-VP16 pG5luc reporter, luciferase luminescence; scaled: DMSO wells 0%, SAHA wells 100% | activation, % at 9.1 µM | 3,500 compounds, 41% hits;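 active = activation above the solvent-only control well mean plus 3 SD, averaged across control plates, cut at about 5.2% in these data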
Each line names hits and unclear results; the compound was inactive in the other large screens (follow-up assays come after a bar, where shown). Only some compounds are listed: those with a hit (about 4.8% of all), similar ones and a draw of the others.

COc1ccc(C)cc1C(=O)CCC(=O)N1CCN(c2ccccc2F)CC1	none
CC(=O)Oc1ccc(Cn2cnc3cc4ccccc4cc32)cc1	none
Cc1cccc(OCC(=O)Nc2cccc(O)c2)c1	none
COc1cccc(C2N=C(c3ccccc3C)NO2)c1OC (stereo unspecified)	SMARCA2 activ 8.0 | SMARCA2 conf inactive | GAL4-VP16 Luc inactive
O=C(COc1ccccc1Br)NCc1ccco1	SMARCA2 activ 13.0 | SMARCA2 conf inactive | GAL4-VP16 Luc inactive
COC(=O)Cc1csc(Nc2ccccc2)n1	SMARCA2 activ 8.4 | SMARCA2 conf inactive | GAL4-VP16 Luc inactive
CCOC(=O)Cn1cnc2c(nnn2-c2ccc(C)cc2)c1=O	none
Nc1c(Cl)ncnc1N/N=C/c1ccccn1	none (no result: DAX1 inh-1)
O=C(c1ccncc1F)N1CCC(n2nnc3ncccc32)CC1	SMARCA2 activ 8.1 (no result: DAX1 inh-1) | SMARCA2 conf inactive | GAL4-VP16 Luc inactive
NC(=O)c1sc2nc(-c3ccco3)ccc2c1N	none
COc1ccc(-c2cc(C(=O)OCC(=O)c3c(N)n(C)c(=O)n(C)c3=O)c3ccccc3n2)cc1	none
CC(C)[C@H](CO)Nc1nc(NCc2ccc(S(N)(=O)=O)cc2)c2ncn(C(C)C)c2n1	SMARCA2 activ 10 | SMARCA2 conf 7.9 | GAL4-VP16 Luc inactive
Cc1cc(C)c(NC(=O)CSc2nc(COc3ccccc3)nc3ccccc23)c(C)c1	none
CCc1sc(NC(=O)CN2CCOCC2)nc1-c1ccccc1	SMARCA2 activ 8.7 | SMARCA2 conf inactive | GAL4-VP16 Luc inactive
CCN(CC)c1ccc(NC(=O)Nc2ccc(C(C)=O)cc2)cc1	none
c1ccc(-c2cc(N3CCCCC3)ncn2)cc1	SMARCA2 activ 8.2 | SMARCA2 conf 8.5 | GAL4-VP16 Luc 8.6
O=C(NCCNc1ccccc1[N+](=O)[O-])c1cc(F)c(F)cc1Cl	SMARCA2 activ 14 | SMARCA2 conf inactive | GAL4-VP16 Luc 5.3
O=C(OC1CCOC1=O)c1ccc2ncsc2c1 (stereo unspecified)	SMARCA2 activ 12 | SMARCA2 conf inactive | GAL4-VP16 Luc inactive
CCOC(=O)CCCSc1nc(-c2ccc3c(c2)OCO3)cc(C(F)(F)F)c1C#N	SMARCA2 activ 8.7 | SMARCA2 conf inactive | GAL4-VP16 Luc inactive
O=C(Cn1c(=O)oc2ccccc21)Nc1nc(-c2ccc(Br)cc2)cs1	none
O=C(/C=C/c1ccccc1)Nc1cccc(C(=O)NC2CC2)c1	SMARCA2 activ 13, DAX1 inh-2 3.8 | SMARCA2 conf inactive | GAL4-VP16 Luc 6.7
CC(Sc1nccn1C)C(=O)Nc1ccc(C(N)=O)cc1 (stereo unspecified)	none
CCCN(CCC)CCCNC(=S)Nc1ccc2nc(N3CCCC3)cc(C)c2c1	SMARCA2 activ 14.8 | SMARCA2 conf 16.2 | GAL4-VP16 Luc inactive
O=C(COC(=O)c1ccccc1Br)NCC1CCCO1 (stereo unspecified)	none
CCn1c(=S)[nH]c2cc(C(=O)OC)ccc2c1=O	none
COc1ccc(CN2C[C@]3(C=C(C)Cn4c(=O)n(-c5ccccc5)c(=O)n43)N(C(=O)OCc3ccccc3)C2=NC(=O)c2ccccc2)c(OC)c1	SMARCA2 activ 8.6 (no result: DAX1 inh-1) | SMARCA2 conf inactive | GAL4-VP16 Luc inactive
Cc1ncsc1CCOC(=O)c1cccc([N+](=O)[O-])c1	none
COC(=O)CNc1c(-c2ccccc2)nc2ccc(Br)cn12	SMARCA2 activ 14 | SMARCA2 conf 11 | GAL4-VP16 Luc 6.8
COc1ccccc1-c1nnc(SCc2ccccn2)n1C	none
C=CCSc1nc2sc3c(c2c(=O)[nH]1)CC(C)(C)OC3	none
COc1ccc(NC(=O)CSc2nnc3ccc(-c4cccnc4)nn23)cc1OC	none
CCOc1ccc(-c2ccc(SCC(=O)NC3CCCCC3)nn2)cc1	SMARCA2 activ 8.5 | SMARCA2 conf inactive | GAL4-VP16 Luc 8.9
Cn1c(CCC(=O)O)nc2cc(S(=O)(=O)N3CCCCC3)ccc21	SMARCA2 activ 10.9 | SMARCA2 conf inactive | GAL4-VP16 Luc inactive
CCc1cc(C(=O)O)c(NC(=O)/C=C/c2ccc(OC)cc2)s1	SMARCA2 activ 13 | SMARCA2 conf inactive | GAL4-VP16 Luc 6.1
Cc1ccc(/C=C2/CNC/C(=C/c3ccc(C)cc3)C2=O)cc1	SMARCA2 activ 14.9 | SMARCA2 conf inactive | GAL4-VP16 Luc inactive
CCOc1cc2c(C)cc(=O)oc2cc1Cl	SMARCA2 activ 9.9 | SMARCA2 conf inactive | GAL4-VP16 Luc inactive
Cc1nnc(SCC(=O)Nc2cc(-c3cc(C)c(C)cc3C)nn2-c2ccccc2)s1	none
CCN(CC)CCn1c(=S)[nH]c2cc3c(cc2c1=O)OCO3	SMARCA2 activ 8.7 | SMARCA2 conf inactive | GAL4-VP16 Luc inactive
Cn1sc2ccccc2c1=O	SMARCA2 activ 12.8 | SMARCA2 conf 16.4 | GAL4-VP16 Luc inactive
CC1CCCN(C(=O)c2ccc3c(c2)OCCO3)C1 (stereo unspecified)	SMARCA2 activ 9.9 | SMARCA2 conf inactive | GAL4-VP16 Luc 5.5
CNC(=O)c1[nH]cnc1C(=O)Nc1cccc(Cl)c1	none
CCOC(=O)C1(C)CCN1C(=O)c1cc(F)ccc1C (stereo unspecified)	none (no result: DAX1 inh-1)
C/C(CC(=O)Nc1ccc2c(c1)OCO2)=N\NC(=O)c1ccc(N)cc1	none (no result: DAX1 inh-1)
Oc1c(C(c2ccccc2Cl)N2CCCC2)ccc2cccnc12 (stereo unspecified)	none
O=C1NC(=O)/C(=C\c2ccc(OCc3cccc(C(=O)O)c3)c(Cl)c2)N1	SMARCA2 activ 9.0 | SMARCA2 conf inactive | GAL4-VP16 Luc 8.4
Cc1nc2ccccn2c(=O)c1CCN1CCC(C(=O)c2ccc(F)cc2)CC1	none
Cc1ccc(C(=O)Nc2ccc(F)cc2)cc1NC1=NC2CS(=O)(=O)CC2S1 (stereo unspecified)	SMARCA2 activ 9.8 | SMARCA2 conf inactive | GAL4-VP16 Luc inactive
Cc1cc(NC(=O)CSc2nnnn2-c2cc(Cl)ccc2C)no1	SMARCA2 activ 8.1 | SMARCA2 conf inactive | GAL4-VP16 Luc inactive
COc1cc(CN(C(=S)NCC(=O)NC2CC2)C2CCCC2)cc(OC)c1OC	SMARCA2 activ 9.6 | SMARCA2 conf inactive | GAL4-VP16 Luc inactive
